Measured values from PubChem BioAssay.
Where “and” joins values, the source holds several entries; their conditions need not be identical. Equal values may be shown once. Calls of active or inactive are those of the source. Unless noted, the rule behind the calls is not given here. Where a SMILES comes first, the peptide text is derived from it. The star is where a group is joined. Cbz = O=C(OCc1ccccc1)*

Legend:
[1] = hESC survival regulators, cell-based (AID 493140); details: human embryonic stem cell survival screen; stronger effect = higher value;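 note: cells exposed to compounds for four days before counting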
[2] = sensitizers of A549 cells to miR-34 induction, primary screen, imaging, A549 dox-inducible miR-34, nuclei and caspase counts (AID 1347080;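 active = compounds whose cell count with miR-34 switched on is under 0.7 times the count with it off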); details: A549 miR-34 inducible, Hoechst nuclei count, 48 h
[3] = inhibitors of Cryptococcus chitosan production, flow cytometry, Cibacron Brilliant Red staining (AID 1347148); details: Cryptococcus neoformans chitosan, stronger effect = lower value; at 10 µM unless noted;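 note: compound exposure lasted three days at 37 degrees C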
[4] = circadian clock period modulators, cell-based, LOPAC library, luminescence reporter (AID 2774); details: circadian reporter cells, at 7 µM, actives lie on both sides;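 note: values are relative to mean of DMSO wells on each plate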
[5] = test system: Hepatitis C virus NS3 helicase; assay: HCV NS3 helicase inhibitors, primary screen, biochemical, fluorescence polarization, LOPAC1280 library (AID 687035; in the data active = inhibition above about 37%); details: Purified HCV NS3 helicase, Cy5-dT15 ssDNA binding fluorescence polarization; stronger effect = higher value; concentration not given here
[6] = Cy5 fluorescence quenching or enhancement artefacts, artefact control for HCV NS3 helicase inhibitor project, biochemical, LOPAC1280 (AID 687037); details: Cy5-DNA-NS3h complex fluorescence interference counterscreen
[7] = phospholipid biosynthesis inhibitors in animal cells, primary screen, cell-based, LOPAC library, screen 4 (AID 1347384); details: phospholipid biosynthesis inhibition screen, at 10 µM
[8] = viability rescue of complex I mutant cybrids, primary screen, cell-based, galactose medium, ATP luminescence (AID 1645843;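 active = z-score of at least 1.8 in each of two replicates, scored against plate mean and spread of sample wells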;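 note: positive z means more ATP and so rescue of galactose-driven cybrid death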); details: complex I mutant cybrid cells, 72 h, stronger effect = higher value
[9] = survival rescue of mitochondrial mutant cells in low glucose, primary screen, MELAS cybrids, Rieske KO mouse fibroblasts, CellTiter-Glo (AID 1508586;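 active = mean z-score across replicates of 1.96 or higher in either the MELAS or the Rieske mutant cell line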;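 note: z relative to plate mean and SD of compound and empty wells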)
[10] = stronger effect = lower value, cell number ratio, induced over uninduced
[11] = measured here: relative caspase fold change +Dox/-Dox
[12] = measured here: total cells with miR-34 induction, stronger effect = lower value
[13] = measured here: total cells without miR-34 induction

Compound	survival [1]	fold change [2, 10]	fold change [2, 11]	cell count [2, 12]	cell count [2, 13]	fold fluorescence [3]	period change [4]	inhibition [5]	fluorescence ratio (interference) [6]	outcome [7]	z-score [8]	z-score ([9]; MELAS cybrid survival, CellTiter-Glo 48 h, stronger effect = higher value)	z-score ([9]; Rieske KO mouse fibroblast survival, CellTiter-Glo 72 h)
CCCCCCCC/C=C\C/C=C\C/C=C\CCCC(=O)NCCO	87.2 (inactive)	0.911 (inactive) and 1.07 (inactive)	0.981 and 0.763	6100 and 5740	6690 and 5350	4.64 (inactive)							
CC(C)CC[C@@H](O)[C@@H](C)C1CCC2C3CC=C4C[C@@H](O)CC[C@]4(C)C3CC[C@@]21C (stereo not given in full)		0.933 (inactive)	1.03	5170	5530								
CCCCCC[C@@H]([C@@H](C)O)n1cnc2c(N)ncnc21		0.934 (inactive) and 0.834 (inactive)	0.993 and 0.703	8420 and 3190	9020 and 3820	5.1 [at 180.3 µM] (inactive)	0.15 h (inactive)	-4% (inactive)	1 (inactive)	inactive	-0.69 (inactive)		
CCCCC[C@H](O)/C=C/[C@H]1OC(O)C[C@H](O)[C@@H]1CCCCCCC(=O)O (stereo not given in full)		1.03 (inactive)	1.26	5640	5470								
O=C1C(Nc2ccccc2)=CC(=O)c2ncccc21		0.735 (inactive) and 0.883 (inactive)	1.99 and 0.965	1070 and 904	1450 and 1020	7.9 [at 199.8 µM] (inactive)							
O=C1NC(O)=NC1(c1ccccc1)c1ccccc1		0.966 (inactive) and 0.93 (inactive)	1.46 and 0.866	9800 and 7860	10100 and 8450	4.71 [at 198.2 µM] (inactive)	-0.095 h (inactive)	-2% (inactive)	1.1 (inactive)		0.26 (inactive)	-0.314 (inactive)	-0.0769
CC(C)(C)c1cc(/C=C(\C#N)C(N)=S)cc(C(C)(C)C)c1O	106 (inactive)	1.09 (inactive) and 1.17 (inactive)	1.31 and 0.937	4070 and 1820	3720 and 1560	11.2 [at 158 µM] (inactive)	0.535 h (inactive)	5% (inactive)	1 (inactive)	active	-1.35 (inactive)		
CC(C)[C@H](NC(=O)OCc1ccccc1)C(=O)N[C@H](C=O)Cc1ccccc1 (Cbz-Val-Phe-aldehyde)		1.08 (inactive) and 0.959 (inactive)	1.1 and 1.17	9200 and 4810	8520 and 5010	5.31 [at 130.7 µM] (inactive)	-0.095 h (inactive)	1% (inactive)	1.1 (inactive)	inactive	0.52 (inactive)		
CCCCCCCCCCC/C=C\C(C)(C)/C=C\CCCC(=O)O	88.8 (inactive)	0.986 (inactive) and 1.01 (inactive)	1.15 and 1.25	9810 and 5810	9950 and 5750	5.21 (inactive)	-0.11 h (inactive)	0% (inactive)	0.9 (inactive)	inactive	0.145 (inactive)		
CCCCCCCCCCCCCCCC(=O)NCCS(=O)(=O)O		1.07 (inactive)	0.86	6370	5950								
CCCCC/C=C\C/C=C\C/C=C\CCCCC(=O)O	76.5 (inactive)	0.948 (inactive) and 1.06 (inactive)	1.2 and 0.96	5680 and 5970	5990 and 5660	4.86 (inactive)							
CCCCCCCCCCCCCCCC(=O)N[C@H](C)CO		0.916 (inactive)	0.934	5780	6310								
O=c1[nH]c2cc(C(F)(F)F)ccc2n1-c1cc(C(F)(F)F)ccc1O		0.996 (inactive) and 0.985 (inactive)	0.925 and 0.952	9130 and 5130	9180 and 5210	3.32 [at 138 µM] (inactive)	-0.3 h (inactive)	-6% (inactive)	0.9 (inactive)	inactive	0.585 (inactive)		
CCOc1c2c(c(OCC)c3ccccc13)C(=O)N(c1ccc(CC(=O)NS(=O)(=O)c3ccccc3)cc1)C2		0.911 (inactive)	1.11	5560	6100								
C[C@@]1(C2CCCC2)Cc2cc(OCC(=O)O)c(Cl)c(Cl)c2C1=O		1.13 (inactive) and 0.909 (inactive)	0.91 and 1.29	11200 and 5500	9900 and 6050	4.41 [at 140 µM] (inactive)	0.04 h (inactive)	-6% (inactive)	1 (inactive)	inactive	0.845 (inactive)		
Nc1ccc2c3c(cccc13)C(=O)NC2=O		0.949 (inactive) and 1.13 (inactive)	1.39 and 0.672	8220 and 6020	8660 and 5330	4.37 [at 235.6 µM] (inactive)	0.025 h (inactive)	-1% (inactive)	1 (inactive)	inactive	0.605 (inactive)		
